This is an account of results in PubChem BioAssay AID1347146 (National Center for Advancing Translational Sciences (NCATS), 2019).

SMILES strings stand for the structures. Results filed as inconclusive are left out. Where a call stands in place of a potency, no number is given. Calls of active or inactive are those of the source. Calls follow the shape of the dose curve; as a rule, active = well fitted inhibition curve with a large enough effect; inconclusive = small, poorly fitted or top-dose-only effect; inactive = no such curve, though single readings can be large or run the other way.
Potency is read from the fitted curve at half-maximal effect.

For the assay, the target named is Nicotinamide N-methyltransferase (Homo sapiens) (UniProt P40261). The assay is described as follows: qHTS Assay for Inhibitors of N-terminal methyltransferase 1 (NTMT1): NNMT MTaseGlo counterscreen assay. As to conditions: NNMT enzyme, MTase-Glo luminescence counterscreen; series mostly up to 57.1 µM. An excerpt: Assay Submitter (PI): Rong Huang Ph.D, Purdue University, West Lafayette, IN 47907
Sequence of Nicotinamide N-methyltransferase (Homo sapiens) (P40261 whole entry, looked up): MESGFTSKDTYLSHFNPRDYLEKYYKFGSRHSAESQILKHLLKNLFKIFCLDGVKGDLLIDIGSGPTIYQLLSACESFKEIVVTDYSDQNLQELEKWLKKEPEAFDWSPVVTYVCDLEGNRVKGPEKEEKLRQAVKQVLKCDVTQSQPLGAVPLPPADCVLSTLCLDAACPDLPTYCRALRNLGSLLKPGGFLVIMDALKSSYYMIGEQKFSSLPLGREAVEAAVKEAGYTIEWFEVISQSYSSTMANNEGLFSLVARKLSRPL
The N-terminal methytransferase 1 is the first methyltransferase that methylates protein alpha-N-amines and plays an important role in regulating cell mitosis, chromatin interactions and DNA repair. It is observed to be over-expressed in various cancer patient tissues like malignant melanoma and colorectal cancer tissues. Knockdown of NTMT1 in cancer cells causes cell mitotic defects and enhances sensitivity to DNA damaging chemotherapeutics. […] These critical cellular processes in which NTMT1 is implicated, coupled with emerging links to cellular dysfunction, strengthen the inference that NTMT1 is a compelling novel anticancer target. Progress have been made in understanding the molecular properties of NTMT1 and the biological consequences of protein alpha-N-terminal methylation, but there are no specific small molecule probes available for NTMT1 to fully characterize its MTase activity. To address this unmet need, a panel of assay is created and established to enable quantitative high-throughput screening (qHTS) for novel, potent, and selective small molecule NTMT1 inhibitors. Two orthogonal qHTS that use different reagents (ThioGlo vs. MTaseGlo) are developed for primary robotic screening against the NCATS chemical library of more than 400,000 small molecules. Identified inhibitors are reacquired, validated, and further characterized.
MTaseGlo Assay is a luminescence screen that measure the activity of methyltransferases based on the reaction product S-adenosyl homocysteine (SAH). The substrate SAM is converted to SAH upon enzyme activation. MTase-Glo reagent and detection solution convert SAH to ATP and measure the light from the luciferase reaction. Nicotinamide N-methyltransferase (NNMT) is a cystolic enzyme that catalyzes the transfer of a methyl group from the co-factor SAM onto the substrate, nicotinamide (NA) to form 1-methyl-nicotinamide (MNA) and SAH. NNMT MTaseGlo assay is used as a counterscreen to evaluate selectivity of identified inhibitors.
Early Translation Branch (ETB)
National Center for Advancing Translational Sciences (NCATS)
National Institute of Health (NIH)
NNMT enzyme, SAM, NA, and control is provided by the Huang laboratory.
In brief, 3 µL of enzyme mixture (final concentrations of 125 nM and 100 µM for NNMT and SAM, respectively) into all wells of a 1,536-well solid-bottom white plate (Greiner Bio One, Monroe, NC). 23 nL of DMSO or compound (final concentration range 234 nM to 143 microM) was transferred via Wako Pin-tool (Wako Automation, Richmond, VA) and incubated (RT) for ~15 minutes. Next, 1 µL of substrate (final concentration 1 µM NA) or buffer was dispensed, and the reaction proceeded for 30 minutes (RT, protected from light) followed by a 1 microL addition of [5X] MTase-Glo Reagent(R). Samples were incubated (RT, protected from light) for 30 minutes to allow for SAH to be converted to ADP, followed by a 5 microL addition of [1X] MTase-Glo Detection Solution(R) to allow for ADP to be converted to ATP, which was then detected with a luciferase reaction. Samples were centrifuged for 15 seconds at 1,000 RPM's, followed by a RT incubation for 30 minutes. Plates were then read using Luminescence optics on a ViewLux detector. Data were normalized to no-enzyme (0% activity) and no-inhibitor (DMSO; 100%) controls, and the resulting percent inhibition data were fitted to a 4-parameter Hill equation using Graphpad Prism.
On the technique in general: Quantitative high-throughput screening tests each substance at several concentrations.
As for `Ic1ccccc1CNC1C2CCN(CC2)C1C(c1ccccc1)c1ccccc1` (stereo not given), the Potency result was “inactive”.

For `COC[C@H]1OC(=O)c2coc3c2[C@@]1(C)C1=C(C3=O)C2CCC(=O)[C@@]2(C)C[C@H]1OC(C)=O` (stereo not given in full), the Potency result was “inactive”.

Turning to `O=[N+]([O-])c1ccc2nc(N3CCNCC3)ccc2c1`, the Potency entry was “inactive”.

For the compound `C[N+](C)(C)CC#CCN1CCCC1=O`, the Potency result was “inactive”.

`C[N+]1(C)CCN(c2ccccc2)CC1`: the Potency entry is “inactive”.

As to `O=C1CC[C@@]2(O)C3Cc4ccc(O)c5c4C2(CCN3CC2CC2)[C@H]1O5` (stereo not given in full), the Potency entry is “inactive”.

Regarding `CC(C)(C)c1cc(C=C(C#N)C#N)cc(C(C)(C)C)c1O`, the Potency entry is “inactive”.

For the compound `c1ccc(CCCN2CCN(CCOC(c3ccccc3)c3ccccc3)CC2)cc1`, the Potency result was “inactive”.

Turning to `CCCN(CCC)[C@H]1CCc2c(F)ccc(O)c2C1`, the Potency result was “inactive”.

As for `CC(N)[C@H](O)c1ccc(O)c(O)c1` (stereo not given in full), the Potency entry was “inactive”.

Turning to `CC(=O)c1c(O)c(C)c(O)c(Cc2c(O)c3c(c(C(=O)/C=C/c4ccccc4)c2O)OC(C)(C)C=C3)c1O`, the Potency result is “inactive”.

Consider `NC(N)=Nc1ccc2[nH]c3c(c2c1)C[C@@]1(O)[C@H]2Cc4ccc(O)c5c4[C@@]1(CCN2CC1CC1)[C@H]3O5`, for which the Potency result is “inactive”.

`N#CC(C#N)=Cc1ccc(O)c(O)c1`: the Potency result is “inactive”.

For the compound `NC(=O)CI`, the Potency entry is “inactive”.

`CNCCc1c[nH]c2ccc(O)cc12`: the Potency result is “inactive”.

Regarding `NC1CCc2cc(O)c(O)cc2C1` (stereo not given), the Potency result is “inactive”.

Regarding `CC(N)Cc1c[nH]c2ccc(O)cc12` (stereo not given), the Potency result was “inactive”.

`COc1ccc2c(c[n+](C)c3c4cc5c(cc4ccc23)OCO5)c1OC`: the Potency is 12.6 µM (active).

For the compound `C[N+]1(C)C2CCC1CC(OC(=O)c1c[nH]c3ccccc13)C2` (stereo not given), the Potency entry is “inactive”.

On to `O=[N+]([O-])c1cc(O)c(O)c([N+](=O)[O-])c1`, for which the Potency result was “inactive”.

Take `CN[C@@H]1C[C@@H](c2ccc(Cl)c(Cl)c2)c2ccccc21`: the Potency result was “inactive”.

`NCC(O)c1cc(O)c(O)cc1F` (stereo not given): the Potency entry was “inactive”.

As for `Clc1ccc(N2CC3CCC(C2)N3)nn1`, the Potency entry is “inactive”.

As to `CCn1cnc2c(Nc3cccc(Cl)c3)nc(N[C@@H]3CCCC[C@@H]3N)nc21`, the Potency entry is “inactive”.

As to `CC(C)=CCOc1c2occc2cc2ccc(=O)oc12`, the Potency entry was “inactive”.
